LGR2 inh: blocks bursicon-induced cAMP signaling via Drosophila LGR2. HEK293 LGR2, CRE-luciferase, bursicon-stimulated, 4 h. inhibition, % at 9.99 µM. 380,000 compounds, 0.35% hits;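 active means drop in luminescence signal, shown as inhibition above about 50% in the replicate tests, limit read from the data, passing the limit was not always enough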;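 further: agonist challenge used bursicon conditioned medium at about half maximal strength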
TWEAK Fn14 block: inhibitors of TWEAK-Fn14 interaction signaling | inhibition, % at 10 µM | 360,000 compounds, 2% hits | TWEAK-stimulated Fn14 reporter cells, luciferase luminescence, 8 h; in the data active means inhibition above about 50%
LMP1 NFkB inh: reduces LMP1-driven NF-kappaB luciferase signal; LMP1-induced NF-kappaB luciferase reporter cells, luminescence; AID 504558; inhibition, % at 12.5 µM; 350,000 compounds, 0.69% hits; in the data active means inhibition above about 41%;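 further: 0% = neutral control wells and 100% = reference inhibitor control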
HSF1 inhib: HSF1 inhibition | NIH3T3-HGL HSE-luciferase, MG132-induced, luminescence 8 h; hits give low values | activity change, negative = inhibition, % at 7.5 µM (by protocol) | 300,000 compounds, 0.77% hits;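 active means more than half of replicate wells show activity change below -50%, luminescence cut by over half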;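 further: luciferase reports HSF-1 transcriptional activity via heat shock element; 0% = median of DMSO wells and -100% = zero luminescence signal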
HSF-1 act: increases HSF-1 driven luciferase reporter signal; NIH3T3-HGL HSF-1 luciferase reporter, MG132, 8 h; 100% = twice DMSO control signal; activation, % at 9 µM; 300,000 compounds, 1.7% hits; AID 504408;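 active means mean replicate activation of at least 50% with a set share of replicates each reaching 50%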;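 further: 0% = median of the neutral control wells and 100% = twice that signal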
TROY NFkB inh: blocks TROY-dependent signaling in reporter cells; Q293 LMP1-TROYcd NF-kB luciferase reporter, 4 h; 360,000 compounds, 0.98% hits; inhibition, % at 10 µM;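 active means compounds whose plate-normalised and pattern-corrected inhibition of the luciferase reporter signal at the single screening dose is 50% or more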
The depositor's hits bear a star; ? = inconclusive; . = no result given. The list is not random: actives were taken first. Their share in the collection is about 3.6%.

SMILES	LGR2 inh	TWEAK Fn14 block	LMP1 NFkB inh	HSF1 inhib	HSF-1 act	TROY NFkB inh
C[C@@H]1CN([C@H](C)CO)C(=O)c2cc(-c3ccccc3F)cnc2O[C@H]1CN(C)C	-4	.	.	.	.	.
CCCNC(=O)C[C@H]1C[C@H]2c3cc(NC(=O)C4CCC4)ccc3O[C@H]2[C@@H](CO)O1	2	.	.	.	.	.
CCOC(=O)C1=C(C)N(C)C(=O)NC1c1ccccc1OC (configuration not stated)	.	5	40*	-4	-4	15
COC(=O)C1CCN(CC(=O)Nc2ccccc2Sc2ccccc2)CC1	-12	-12	1	5	19	5
O=C(C[C@H]1C[C@@H]2c3cc(NC(=O)Nc4ccccc4F)ccc3O[C@@H]2[C@H](CO)O1)NCc1ccc(Oc2ccccc2)cc1	-2	.	.	.	.	.
CN(C)CC#Cc1ccc([C@@H]2[C@@H](CO)N3C(=O)CN(C(=O)Cc4ccccc4)C[C@H]23)cc1	1	.	.	.	.	.
COC(=O)c1cccc(C(=O)N2CCCC(C(=O)c3ccccc3OC)C2)c1 (configuration not stated)	-6	-1	4	20	59*	-3
CCCc1nc(SCC(=O)Nc2cc(Cl)ccc2OC)c2c(=O)n(C)c(=O)n(C)c2n1	.	.	.	-63*	-70	.
COC(=O)c1sccc1NC(=O)/C=C/c1ccc(Cl)cc1	-69	-6	-28	29	76*	-42
Cc1ccc(C(=O)COC(=O)c2cccc(NC(=O)c3ccc([N+](=O)[O-])cc3[N+](=O)[O-])c2)cc1	.	43	-13	-32	-33	59*
CCOC(=O)N1C(=O)[C@@](c2ccc(Cl)cc2)(C(C)C)N1C(=O)OCC	?	76*	-3	6	9	36
CO[C@H]1CC[C@H]2CCN(C)C(=O)[C@H](C)[C@H](OC)CN(C)C(=O)c3cccc(C#N)c3OC[C@H]1O2	-4	.	.	.	.	.
CCCCN(C(=O)COC(=O)COc1c(C)cc(C)cc1C)c1c(N)n(CCC)c(=O)[nH]c1=O	-1	6	0	-69*	-75	-10
CC(=O)Nc1ccc(OS(=O)(=O)c2ccc(C)cc2C)cc1	-16	-20	-10	-2	-2	-7
CC(=O)N(C)C[C@@H]1Oc2ncc(C#C[C@H](C)O)cc2C(=O)N([C@@H](C)CO)C[C@H]1C	0	.	.	.	.	.
O=c1oc(-c2ccccc2)cc2ccccc12	5	-23	.	.	.	-70
CO[C@H](CN(C)C(=O)Nc1ccc(C(F)(F)F)cc1)[C@H](C)CN(Cc1ccccc1Cl)[C@@H](C)CO	3	.	.	.	.	.
Cc1ccc(NC(=O)/C(C#N)=C/c2cc(C)n(-c3ccc(N4CCOCC4)c([N+](=O)[O-])c3)c2C)c(C)c1	6	54*	27	-6	3	13
O=C(Cc1ccccc1)Nc1ccc(NC(=O)c2ccco2)cc1Cl	-18	-13	-6	-56*	-63	-7
CCCCNC(=O)C1(C)CCN1C(=O)c1cc(-c2cccs2)oc1C (configuration not stated)	?	78*	.	.	.	37
COc1cccc(-n2cnc3sc(-c4ccccc4)cc3c2=O)c1	-29	-28	-40	24	54*	-69
C=CC(=O)Nc1cccc(Nc2nc(N[C@H]3CC[C@H](N(C)C)CC3)nc3c2ncn3C(C)C)c1	.	99*	92*	.	.	77*
CCn1ncc(Br)c1C(=O)Nc1ccc(C(C)C)cc1	-45	-40	-13	25	59*	-39
CC1(C)Cc2ccccc2C(/C(=N\Nc2cccc(Cl)c2)C(N)=O)=N1	37	56*	0	7	5	27
Cc1nc(S(=O)(=O)c2ccc(Cl)cc2)c(NCc2ccccc2)o1	.	15	7	21	64*	0
SMILES	LGR2 inh	TWEAK Fn14 block	LMP1 NFkB inh	HSF1 inhib	HSF-1 act	TROY NFkB inh
CN1CCN(C(=O)c2ccc3c(Cl)c4c(nc3c2)CCCC4)CC1	1	-3	-15	108	136*	-20
Cc1ccc(S(=O)(=O)N2[C@@H](c3ccc(C(C)(C)C)cc3)C(C(=O)O)=CC[C@H]2c2ccc(Cl)c(Cl)c2)cc1	23	38	-5	.	.	8
COc1cc(C2Nc3cc(Cl)c(S(N)(=O)=O)cc3S(=O)(=O)N2)cc(OC)c1OC (configuration not stated)	.	-5	1	6	24	-13
O=C(Nc1cccc(Cl)c1)c1ccc(=O)[nH]n1	-7	-18	0	3	-4	2
CN(C)S(=O)(=O)Oc1ccc(C(=O)Nc2cccc(C(F)(F)F)c2)cc1	-5	54*	-14	-7	31	15
O=C(Nc1ccc(OC(F)(F)F)cc1)Nc1cccc([N+](=O)[O-])c1	-16	56*	9	3	4	24
O=C(CCl)Nc1nc(-c2ccco2)c(-c2ccco2)s1	.	12	-24	0	3	-12
CC(C)(C)NC(=S)N1CCC(C(=O)c2ccc(F)cc2)CC1	-8	-12	4	-3	-6	13
O=C(/C=C/c1ccccc1)Nc1cccc(C(=O)O)c1	103*	41	80*	-78*	-83	-21
C[C@@H]1CN([C@@H](C)CO)S(=O)(=O)c2ccc(C#Cc3ccncc3)cc2O[C@@H]1CN(C)CC1CC1	-2	.	.	.	.	.
O=C(CS(=O)(=O)c1ccccc1)CS(=O)(=O)c1ccccc1	-4	.	.	.	.	.
CCC(C)[C@H](NC(=O)NCc1cccnc1)C(=O)OC (some centres not stated)	-2	2	52*	.	.	8
CC(=O)N1CC2(C1)[C@@H](c1ccc(-c3cccc(F)c3)cc1)[C@@H](CO)N2CC1CCCC1	5	.	.	.	.	.
CCCN1[C@H](C(=O)N[C@H](C)c2ccccc2)[C@@H](CO)[C@@H]2Cn3c(ccc(-c4ccc(F)cc4)c3=O)[C@@H]21	-35	.	.	.	.	.
CNC[C@H]1Oc2c(NC(=O)Nc3ccc(OC)cc3)cccc2C(=O)N([C@H](C)CO)C[C@@H]1C	-9	.	.	.	.	.
C[C@H]1CN([C@@H](C)CO)C(=O)Cc2cc(NC(=O)CCC(F)(F)F)ccc2O[C@H]1CN(C)Cc1ccc(C(=O)O)cc1	-9	.	.	.	.	.
O=C(c1ccccc1)c1ccc2ccccc2c1	-78	-20	-14	.	.	-62
CCCCCCCCN1C(=O)[C@H](CC(=O)NCC2CCCCC2)C[C@@]2(C(=O)OCC)CCC=C12	7	.	.	.	.	.

High-throughput results: PubChem BioAssay, several laboratories
